Common to all, as to experiment: qHTS profiling for inhibitors of Plasmodium falciparum proliferation (AID 504749); further: nearly all actives have a fitted effect of over 60% in size
What all share (settings): P. falciparum in erythrocytes, SYBR Green DNA, 72 h; series mostly up to 28.7 µM
In general terms: Quantitative high-throughput screening tests each substance at several concentrations.

In one experiment the test system is AA1029. A digest of the protocol:
(§1)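 Each compound contacts P. falciparum-infected red blood cells for 72 h at 37 C; lysis buffer (Tris, EDTA, saponin, Triton X, SYBR Green I) is added and fluorescence measured next morning; values normalized to controls.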

For a further experiment, the system named is AS120. A digest of the protocol:
as §1

For the next experiment, the system named is ATS95. A digest of the protocol: as §1
The next experiment concerns CP194. Summed up:
as §1

In a further experiment the test system is CP247. Summed up: as §1
In a further experiment the test system is CP260. Summed up: as §1
Another experiment relates to CP266. Summed up:
as §1

The next experiment has as its system CP297. Summed up:
as §1

The subject of a further experiment is DFO2036. Summed up: as §1
The next experiment concerns DIV14. A digest of the protocol: as §1
The subject of a further experiment is DIV30. Summed up: as §1
The next experiment deals with Dd2. Summed up:
as §1

In a further experiment the test system is GB4. A digest of the protocol: as §1
Another experiment relates to ICS. A digest of the protocol: as §1
A further experiment has as its system P93_24. Summed up:
as §1

For another experiment, the system named is P94_40. A digest of the protocol:
as §1

In another experiment the test system is PAD. Summed up:
as §1

A further experiment has as its system PC26. A digest of the protocol: as §1
The next experiment deals with SC27B. Summed up:
as §1

Another experiment deals with TAB165. A digest of the protocol:
as §1

Structures are written as SMILES. Records with an inconclusive call do not appear. Calls of active or inactive are those of the source. The call rests on the fitted dose curve; in most records, active means well fitted inhibition curve with a large enough effect; inconclusive means small, poorly fitted or top-dose-only effect; inactive means flat fitted curve, though single readings scatter.
Potency means the concentration at half of the fitted maximal effect.

As to `CN1C2CCC1C(C(=O)O)C(OC(=O)c1ccccc1)C2` (stereo not drawn), the Potency result in the experiment with AA1029, with AS120, with ATS95, in the experiment on CP194, in the experiment with CP247 and in the experiment with CP260 was “inactive” each time. Also, the Potency entry in the experiment with CP266, in the experiment with CP297, in the experiment on DFO2036, with DIV14, with DIV30 and in the experiment with Dd2 was “inactive” throughout. For the same compound, the Potency result in the experiment on GB4, in the experiment with ICS, in the experiment on P93_24, in the experiment on P94_40, in the experiment on PAD and with PC26 was “inactive” throughout. Also, the Potency result in the experiment with SC27B and in the experiment on TAB165 was “inactive” throughout.

On to `COc1ccc2c3c1O[C@H]1[C@@H](O)C=C[C@H]4C(C2)NCCC341` (stereo partly drawn), for which the Potency result with AA1029, in the experiment with AS120, in the experiment with ATS95, in the experiment on CP194, in the experiment with CP247 and with CP260 was “inactive” throughout. The Potency result in the experiment on CP266, with CP297, with DFO2036, with DIV14, in the experiment on DIV30 and in the experiment on Dd2 was “inactive” throughout. Also, the Potency result in the experiment on GB4, in the experiment with ICS, in the experiment with P93_24, with P94_40, in the experiment with PAD and with PC26 was “inactive” each time. Moreover, the Potency entry with SC27B and in the experiment with TAB165 was “inactive” throughout.

Turning to `CCCN1CCCC2Cc3nc(N)ncc3CC21` (stereo not drawn), the Potency result with AA1029, with AS120, in the experiment with ATS95, with CP194, in the experiment on CP247 and in the experiment with CP260 was “inactive” in each case. Moreover, the Potency entry in the experiment with CP266, in the experiment with CP297, with DFO2036, with DIV14, in the experiment on DIV30 and in the experiment with Dd2 was “inactive” throughout. Moreover, the Potency result in the experiment on GB4, in the experiment on ICS, in the experiment on P93_24, in the experiment on P94_40, with PAD and in the experiment on PC26 was “inactive” in each case. The Potency result in the experiment on SC27B and in the experiment on TAB165 was “inactive” throughout.

With `CC1(C)S[C@@H]2[C@H](N)C(=O)N2C1C(=O)O` (stereo partly drawn), the Potency result in the experiment on AA1029, in the experiment on AS120, with ATS95, in the experiment on CP194, with CP247 and with CP260 was “inactive” each time. The Potency entry in the experiment on CP266, in the experiment on CP297, in the experiment with DFO2036, with DIV14, in the experiment on DIV30 and in the experiment with Dd2 was “inactive” in each case. Also, the Potency result in the experiment on GB4, with ICS, in the experiment with P93_24, in the experiment on P94_40, with PAD and in the experiment with PC26 was “inactive” in each case. Moreover, the Potency entry in the experiment with SC27B and with TAB165 was “inactive” throughout.

`Cc1ccc2c(c1)[C@@H]1CN(C)CC[C@H]1N2`: the Potency result with AA1029, in the experiment with AS120, in the experiment with ATS95, with CP194, in the experiment with CP247 and in the experiment with CP260 was “inactive” each time. Moreover, the Potency result with CP297, in the experiment on DFO2036, in the experiment on DIV14, in the experiment with Dd2, with ICS and in the experiment on P93_24 was “inactive” each time. For the same compound, the Potency result with P94_40, in the experiment on PAD, in the experiment with PC26, in the experiment on SC27B and with TAB165 was “inactive” in each case.

With `C=C1Nc2ccccc2C(=O)N1c1ccccc1C`, the Potency entry with AA1029, with AS120, in the experiment with ATS95, in the experiment with CP194, in the experiment with CP247 and in the experiment on CP260 was “inactive” throughout. The Potency entry in the experiment with CP266, with CP297, with DFO2036, in the experiment with DIV14, in the experiment with DIV30 and with Dd2 was “inactive” each time. Also, the Potency entry in the experiment on GB4, with ICS, in the experiment on P93_24, with P94_40, with PAD and in the experiment with PC26 was “inactive” each time. Moreover, the Potency entry in the experiment with SC27B and in the experiment with TAB165 was “inactive” each time.

Regarding `OCC(O)[C@H]1O[C@@H]2O[C@H](C(Cl)(Cl)Cl)O[C@@H]2[C@H]1O` (stereo partly drawn), the Potency result in the experiment with AA1029, in the experiment with AS120, in the experiment with ATS95, with CP194, in the experiment on CP247 and with CP260 was “inactive” in each case. The Potency entry in the experiment with CP266, in the experiment with CP297, in the experiment with DFO2036, with DIV14, with DIV30 and in the experiment on Dd2 was “inactive” each time. For the same compound, the Potency entry in the experiment on GB4, in the experiment with ICS, with P93_24, in the experiment with P94_40, in the experiment with PAD and in the experiment with PC26 was “inactive” each time. Also, the Potency entry in the experiment on SC27B and in the experiment on TAB165 was “inactive” throughout.

With `C=CC[N+]1(C)CCC23c4c5ccc(O)c4O[C@H]2C(=O)CC[C@@]3(O)C1C5` (stereo partly drawn), the Potency result in the experiment on AA1029, in the experiment with AS120, with ATS95, with CP194, in the experiment with CP247 and with CP260 was “inactive” in each case. Moreover, the Potency entry in the experiment on CP266, in the experiment on CP297, in the experiment on DFO2036, in the experiment with DIV14, in the experiment with DIV30 and with Dd2 was “inactive” throughout. Besides, the Potency result with GB4, in the experiment with ICS, in the experiment with P93_24, in the experiment on P94_40, in the experiment on PAD and in the experiment with PC26 was “inactive” each time. For the same compound, the Potency result in the experiment on SC27B and in the experiment with TAB165 was “inactive” in each case.

As for `CC(CO)NC(=O)C1C=C2c3cccc4[nH]cc(c34)CC2N(C)C1` (stereo not drawn), the Potency result in the experiment with AA1029, with AS120, in the experiment with ATS95, with CP194, in the experiment with CP247 and in the experiment on CP260 was “inactive” each time. The Potency entry in the experiment on CP266, in the experiment on CP297, with DFO2036, with DIV30, in the experiment on Dd2 and in the experiment with GB4 was “inactive” throughout. Moreover, the Potency entry with ICS, with P93_24, with P94_40, in the experiment with PAD, in the experiment with PC26 and in the experiment on SC27B was “inactive” in each case. Also, the Potency result in the experiment on TAB165 is “inactive”.

`COC(C(=O)C(O)C(C)O)C1Cc2cc3cc(OC4CC(OC5CC(O)C(OC)C(C)O5)C(OC(C)=O)C(C)O4)c(C)c(O)c3c(O)c2C(=O)C1OC1CC(OC2CC(OC3CC(C)(O)C(OC(C)=O)C(C)O3)C(O)C(C)O2)C(O)C(C)O1` (stereo not drawn): the Potency with AA1029 is 794 nM (active); with AS120, 794 nM (active); with ATS95, 708 nM (active); in the experiment with CP194, 6750 nM (active); in the experiment on CP247, 1780 nM (active); in the experiment with CP260 it was 126 nM (active). In addition, the Potency in the experiment with CP297 is 4260 nM (active); with DFO2036, 1000 nM (active); in the experiment with DIV14 it was 2390 nM (active); in the experiment with Dd2, 178 nM (active); in the experiment on GB4 it was 2130 nM (active); in the experiment with ICS, 112 nM (active). The Potency was 794 nM (active) in the experiment with P93_24; 708 nM (active) in the experiment with P94_40; 891 nM (active) in the experiment on PAD; 1000 nM (active) with SC27B; 794 nM (active) in the experiment on TAB165.

Source of the values: PubChem BioAssay (NCATS).
